Data: PubChem BioAssay (Tox21)
Active and inactive are the calls of the source. The call rests on the fitted dose curve.

Molecular target: Acetylcholinesterase (Homo sapiens) (UniProt P22303)
Assay: Acetylcholinesterase (AChE) small molecule antagonists: enzyme-based qHTS assay with human liver microsomes (AID 1347399); further: nearly all actives have a fitted effect of over 60% in size
Details: Potency: qHTS inhibition; series mostly up to 115 µM; activity change, negative = inhibition: at the top concentration
Description: National Center for Advancing Translational Sciences [NCATS]
Division of Preclinical Innovation [DPI]
U.S. Environmental Protection Agency [EPA]
National Institutes of Environmental Health Sciences [NIEHS]
National Toxicology Program [NTP]
U.S. Food and Drug Administration [FDA]
Acetylcholinesterase (AChE) is the primary cholinesterase in the body that hydrolyzes a key neurotransmitter, acetylcholine. Inhibition of AChE activity can lead to neurotoxicity. The known inhibitors include organophosphorous pesticides (OP), chemical warfare agents, drugs, and various phytochemicals. Some compounds like OP compounds may need metabolic activation to be active AChE inhibitors. The cytochrome P450 (CYP) superfamily in the human microsomes is responsible for the metabolism of various endogenous and exogenous compounds.
An enzyme-based assay with the recombinant human AChE, human liver microsomes and Amplite Colormetric acetylcholinesterase assay kit (AAT Bioquest, Sunnyvale, CA) was used to evaluate compounds in the Tox21 10K library that need metabolic activation for AChE inhibition. The assay uses 5, 5-dithiobis-(2-nitrobenzoic acid) (DTNB) to quantify the thiocholine produced from the hydrolysis of acetylthiocholine by AChE.
Tox21 Assay Protocol Summary:
For the enzyme-based AChE assay with microsomes addition, a mixture of human AChE (50 mU/mL) and human liver microsomes (0.25 mg/mL, final concentration) in 3 uL/well was dispensed into black, clear-bottom 1536-well plates using a Multidrop Combi dispenser (Thermo Scientific, MA). Then, 23 nL of compound or DMSO (vehicle control) was transferred into the assay plates by a Pintool Station (Wako Automation, CA). Following compound addition, 1 uL of NADPH (0.25 mg/mL, final concentration) was transferred to the assay plate by a Flying Reagent Dispenser (Beckman Coulter, CA). The plates were incubated for 30 min at 37 C and 5% CO2, followed by the addition of 4 uL of colorimetric detection cocktail solution (DTNB, acetylthiocholine) into each well using a Flying Reagent Dispenser (Beckman Coulter, CA) and then 10 min incubation at room temperature.
On the % scale 0 is the no-effect control and ±100 the full control effect; potency means the concentration at half of the fitted maximal effect.

Sequence of Acetylcholinesterase (Homo sapiens) (P22303 whole entry, looked up): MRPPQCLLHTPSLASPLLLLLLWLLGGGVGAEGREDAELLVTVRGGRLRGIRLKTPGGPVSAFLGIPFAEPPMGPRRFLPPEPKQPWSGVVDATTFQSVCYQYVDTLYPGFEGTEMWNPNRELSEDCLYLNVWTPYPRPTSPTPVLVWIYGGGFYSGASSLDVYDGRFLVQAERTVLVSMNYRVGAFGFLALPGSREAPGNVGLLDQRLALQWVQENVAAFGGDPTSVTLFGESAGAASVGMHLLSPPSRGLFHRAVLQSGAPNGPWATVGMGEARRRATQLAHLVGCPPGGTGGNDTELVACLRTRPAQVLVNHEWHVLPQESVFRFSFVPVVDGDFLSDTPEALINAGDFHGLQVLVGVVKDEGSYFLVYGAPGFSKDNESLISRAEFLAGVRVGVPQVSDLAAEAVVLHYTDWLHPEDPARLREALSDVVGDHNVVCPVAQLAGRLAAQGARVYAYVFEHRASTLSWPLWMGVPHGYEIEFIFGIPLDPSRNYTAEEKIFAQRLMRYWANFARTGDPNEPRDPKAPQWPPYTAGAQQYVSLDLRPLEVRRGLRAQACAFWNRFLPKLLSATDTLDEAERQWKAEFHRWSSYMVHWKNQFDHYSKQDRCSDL

Compound	Potency	activity change, negative = inhibition
CCOP(=S)(OCC)SCS(=O)(=O)C(C)(C)C	8.94 µM (active)	
CC(=O)OC1(c2ccccc2)CCN(CCc2ccccc2)CC1		0.147% (inactive)
CC(C)CC(C)(c1ccc(O)cc1)c1ccc(O)cc1	inactive	
CCCOCC(=Nc1ccc(Cl)cc1C(F)(F)F)n1ccnc1		1.55% (inactive)
c1ccc2c(c1)OCC(C1=NCCN1)O2 (stereo not given)		-0.591% [at 53 µM] (inactive)
O=C(CBr)c1ccc(O)cc1		0.229% (inactive)
NNC(=O)c1ccccc1		3.07% (inactive)
CC(Cl)CN(C)C (stereo not given)		-1.46% (inactive)
CC1CCC(C(C)C)C(OC(=O)c2ccccc2N)C1 (stereo not given)		-0.511% (inactive)
CC(=O)c1cc(C(C)(C)C)cc2c1CCC2(C)C		0.535% (inactive)
COc1ccc(OC)c(CC(C)N)c1 (stereo not given)		0.295% (inactive)
Cc1cc(N=Nc2ccccc2C)ccc1N	inactive	
Cl/C=C\CCl		3.56% (inactive)
CN(C)S(=O)(=O)N(SC(F)(Cl)Cl)c1ccccc1	71 µM (active)	
CCCCCCCCCCCCCCCCCCn1cc[n+](C)c1		0.081% (inactive)
CN(C)c1ccc(N=Nc2ccccc2)cc1		27.5% (inactive)
O=S(=O)(c1ccc(Cl)cc1)c1ccc(Cl)cc1		2.96% (inactive)
CCOP(=S)(OCC)OC(Cl)C(Cl)(Cl)Cl (stereo not given)	28.3 µM (active)	
CCOC(=O)CC(=O)CCl		-0.609% (inactive)
CN(C)CCc1c[nH]c2cccc(O)c12		0% (inactive)

Compound	Potency	activity change, negative = inhibition
C[C@@H]1O[C@@H](O[C@@H]2C=C3CC[C@@H]4[C@H](CC[C@]5(C)[C@@H](c6ccc(=O)oc6)CC[C@]45O)[C@@]3(C)CC2)[C@H](O)[C@H](O)[C@H]1O		3.02% [at 53 µM] (inactive)
Cc1cc(C)cc(OP(=O)(Oc2cc(C)cc(C)c2)Oc2cc(C)cc(C)c2)c1		2.89% (inactive)
N#CC(Cl)Cl		-2.72% (inactive)
Oc1ccc(C2(c3ccc(O)cc3)c3ccccc3-c3ccccc32)cc1		1.69% (inactive)
N#CCc1ccc(Cl)cc1		0.324% (inactive)
O=[N+]([O-])c1ccc2ccc3cccc4ccc1c2c34		12.6% (inactive)
N#CSCSC#N	inactive	
CC1(C)CN=C(NN=C(/C=C/c2ccc(C(F)(F)F)cc2)/C=C/c2ccc(C(F)(F)F)cc2)NC1		6.37% (inactive)
CC(C)CC(C)Nc1ccc(Nc2ccccc2)cc1 (stereo not given)		6.29% (inactive)
Cc1cc(SCc2sc(-c3ccc(C(F)(F)F)c(F)c3)nc2C)ccc1OCC(=O)O		0.993% (inactive)
C[C@@H](Oc1ccc(Cl)cc1Cl)C(=O)O		11.1% (inactive)
CCCCCCCCCBr		2.19% (inactive)
O=C1NCN(c2ccccc2)C12CCN(CC1COc3ccccc3O1)CC2 (stereo not given)		2.83% [at 53 µM] (inactive)
Clc1ccc(CSC(Cn2ccnc2)c2ccc(Cl)cc2Cl)cc1 (stereo not given)		1.03% [at 53 µM] (inactive)
CCCCOCN(C(=O)CCl)c1c(CC)cccc1CC		-0.437% (inactive)
C[C@]12CC[C@@H]3c4ccc(OC(=O)N(CCCl)CCCl)cc4CC[C@H]3[C@@H]1CC[C@@H]2O		-0.0105% [at 53 µM] (inactive)
O=C(CCl)C(Cl)Cl		-0.638% (inactive)
CC(C)C1CCC(Cc2ccc(Cl)cc2)C1(O)Cn1cncn1 (stereo not given)		-0.444% (inactive)
ClC1=C(Cl)C2(Cl)C3C(Cl)C(Cl)CC3C1(Cl)C2(Cl)Cl (stereo not given)	inactive	
Oc1ccc2ccc3cccc4ccc1c2c34		1.01% (inactive)
